Bioassay records from PubChem BioAssay.
BAZ2B inh: blocks human BAZ2B | AID 504333 | Potency, µM (highest dose often 114 µM), hits mostly inhibitors | Q9UIF8 | 4.4% of 360,000 active | AlphaScreen BAZ2B-H3K14Ac peptide displacement; further: nearly all actives have a fitted effect of over 60% in size
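AlphaScreen displacement: compounds (up to 110uM) incubated 30 min at room temperature with a preformed 50 nM BAZ2B/50 nM biotinylated H3K14Ac peptide complex in PBS pH 7.4 with Tween-20. Donor and acceptor beads at 10 ug/mL final added, 20 min light-protected before reading.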
G9a block: G9a (human) methyltransferase inhibition | Potency, µM (highest dose often 102 µM), hits mostly inhibitors | AID 504332 | 8.8% of 350,000 active | G9a H3K9 monomethylation, AlphaScreen, 2 h | Q96KQ7; further: nearly all actives have a fitted effect of over 75% in size
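G9a (20 nM) was preincubated 15 min with compound, then reacted 2 h at room temperature with 500 nM biotin-H3K9 peptide and 20 µM SAM. Monomethyl-H3K9 detected by AlphaScreen using anti-H3K9me1 antibody.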
HP1b chromo inh: blocks HP1-beta chromodomain binding to methylated histone tails; AlphaScreen HP1-beta / biotin-H3K9me3 peptide binding; 0.56% of 390,000 active; Potency, µM (series often up to 114 µM), most hits filed as inhibitors; P83916; further: nearly all actives have a fitted effect of over 70% in size
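HP1-beta protein (50 nM final) preincubated 30 min at room temperature with biotinylated H3(1-18)K9me3 peptide (50 nM) in PBS pH 7.4, 0.01% Tween-20, then compound added for 30 min. AlphaScreen streptavidin donor/nickel chelate acceptor beads (10 ug/mL final), 30 min dark, luminescence read.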
JMJD2A Tudor: JMJD2A Tudor domain (human) inhibition. 4.4% of 390,000 active. O75164. Potency, µM (titrated, usually from 114 µM), most hits filed as inhibitors. AlphaScreen JMJD2A-Tudor / H3K4me3 peptide binding; further: nearly all actives have a fitted effect of over 50% in size
Sfp inh: inhibitors of Bacillus subtilis Sfp phosphopantetheinyl transferase; Q9F4F7; Biochemical Sfp PPTase activity, qHTS; Potency, µM, actives largely listed as inhibitors; 3.5% of 310,000 active; AID 1490;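 further: the enzyme is Sfp with the accession as filed and its product quenches rhodamine fluorescence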
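After 15 min at room temperature with compound, 15 nM Sfp received 5 uM rhodamine-CoA plus 12.5 uM BHQ-2-ybbR (50 mM Hepes pH 7.6, 10 mM MgCl2). Rate came from the fluorescence difference over 30 min, ex 525/em 598 nm.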
Large screens that a line does not name were inactive; ! = not confirmed by another sample. Hits are enriched below; roughly 12% of the tested compounds scored in any of these assays. The call rests on the fitted dose curve; in most records, active means well fitted curve in the direction sought with a large enough effect; inconclusive means small, poorly fitted or top-dose-only effect, or another doubt; inactive means no such curve, though single readings can be large; an effect the other way counts as inactive or inconclusive.

O=C1C=C(c2ccc(-c3ccccc3)cc2)C[C@@H](c2ccc(Cl)cc2)C1	none (no result: Sfp inh)
COc1ccccc1-c1nc(-c2ccc(Br)o2)no1	G9a block 50.1µM!
CCOC(=O)Cc1csc(CC(N)=O)n1	G9a block 50µM, Sfp inh inconclusive
CC1(c2ccc(O)cc2)NC(=O)N(c2ccccc2)N1 (centres undefined)	none
CCS(=O)(=O)c1cccc(C(=O)N2CCN(c3nc4c(C)ccc(Cl)c4s3)CC2)c1	none (no result: Sfp inh)
CCn1cc(C(=O)NCCC(C)C)c(=O)c2cc(S(=O)(=O)N(C)C3CCCCC3)ccc21	none (no result: BAZ2B inh, Sfp inh)
C=CCSC1=C(C#N)C(c2ccc(C(C)C)cc2)CC(=O)N1 (centres undefined)	G9a block 44.7µM, Sfp inh 44.7µM
CCCOc1ccc(CSc2ncn[nH]2)cc1	G9a block 12.6µM, HP1b chromo inh inconclusive, JMJD2A Tudor 3.16µM
CC(NC(=O)c1ccccc1OC(F)F)c1ccc(-n2ccnc2)cc1 (centres undefined)	none
CCS/C(N)=N/N=C/c1cc(C)ccc1O	none
COc1ccc(N2CCN(c3csc4ccc(Cl)cc4c3=O)CC2)cc1	BAZ2B inh 50µM, JMJD2A Tudor inconclusive (no result: Sfp inh)
CN(C)c1ccc(CN(CC2CCCO2)C(=O)c2cccs2)cc1 (centres undefined)	BAZ2B inh inconclusive, G9a block inconclusive, JMJD2A Tudor inconclusive
CN(C)c1ccc(C(=S)N2CCOCC2)cc1	none (no result: BAZ2B inh)
Cc1sc(/N=C/c2c(O)ccc3ccccc23)c(C#N)c1C	G9a block 10µM (no result: HP1b chromo inh, JMJD2A Tudor)
CC(C)n1nnnc1SCC(=O)Nc1ccccc1N1CCOCC1	none
CC(=O)OCc1ccccc1Sc1ccccc1C(=O)NCc1ccccc1	none (no result: G9a block)
COc1ccc(/C=N/Nc2cc(C)nc3c(C)cccc23)cc1	BAZ2B inh inconclusive, JMJD2A Tudor inconclusive, Sfp inh inconclusive
Cc1cccc(Nc2nc(N)nc(N)c2S(=O)(=O)c2ccccc2)c1	none (no result: Sfp inh)
O=C1NC(=Nc2ccccc2Cl)S/C1=C\c1cc([N+](=O)[O-])ccc1O	BAZ2B inh inconclusive, G9a block 35.5µM, JMJD2A Tudor inconclusive, Sfp inh inconclusive
CN1C(=O)CC(Sc2ccccc2C(=O)O)C1=O (centres undefined)	none
Cc1nc2[nH]c(=S)[nH]c2cc1Br	G9a block 3.98µM, JMJD2A Tudor 44.7µM
Nc1nc(N2CCN(C(=O)c3ccco3)CC2)nc2ccc(Br)cc12	G9a block 50µM, Sfp inh inconclusive
O=C(CSC1=NS(=O)(=O)c2cc(Cl)ccc2N1)NCc1ccccc1	none (no result: Sfp inh)
O=C1CSC(=S)N1/N=C/c1ccc(C(F)(F)F)cc1	G9a block 79.4µM
CCn1c(SCC(=O)Nc2ccc(C(C)=O)cc2)nnc1C1CC1	none
Cc1ccc(S(=O)(=O)/N=C2/NC(=O)/C(=C/c3cc([N+](=O)[O-])ccc3O)S2)cc1	G9a block 11.2µM
CCSc1nnc([C@H](Cc2ccccc2)NC(=O)OC(C)(C)C)o1	none
Cc1nnc(N2CCN(c3ccc(Cl)cc3)CC2)c2c1nnn2Cc1ccc(F)cc1	none (no result: Sfp inh)
CCOC(=O)N1CCN(c2cc(=O)n(-c3ccccc3C)c(=O)[nH]2)CC1	none (no result: BAZ2B inh)
O=C(N/N=C/c1ccc(-c2ccccc2[N+](=O)[O-])o1)[C@H]1C[C@@H]1c1ccccc1	BAZ2B inh inconclusive, G9a block 8.9µM, JMJD2A Tudor inconclusive, Sfp inh 25µM
O=C(NCCS(=O)(=O)NCCc1ccccc1)c1ccc2c(c1)OCO2	none (no result: Sfp inh)
Cc1cc(C)nc(Nc2n[nH]c(COc3ccccc3)n2)n1	JMJD2A Tudor 31.6µM
CC(OC(=O)c1cc(Br)ccc1O)C(=O)Nc1ccc(S(=O)(=O)N2CCCC2)cc1 (centres undefined)	none (no result: Sfp inh)
COc1cc2c(cc1OC)C[N+](C)(C)CC2	JMJD2A Tudor 50.1µM, Sfp inh inconclusive
COc1cc2ncc(C(=O)c3ccccc3)c(N3CCN(Cc4ccccc4)CC3)c2cc1OC	BAZ2B inh inconclusive, G9a block 35µM, HP1b chromo inh inconclusive, JMJD2A Tudor 22µM
COc1ccc(Cn2c3nc4ccccc4nc3c3c(=O)n(Cc4ccco4)c(C)nc32)cc1	BAZ2B inh 50.1µM, G9a block inconclusive, Sfp inh 7.94µM (no result: HP1b chromo inh, JMJD2A Tudor)
COc1ccc([N+](=O)[O-])c(S(=O)(=O)c2ccccc2)n1	G9a block 11µM, Sfp inh inconclusive
COc1ccccc1NC(=O)C(C/C=C(/C)Cl)C(C)=O (centres undefined)	none
COC(=O)c1ccc(CSc2nc3ccccc3c(=O)n2CC(C)C)o1	none
